Experimental findings from PubChem BioAssay AID463173 (ICCB-Longwood Screening Facility, Harvard Medical School, 2010) are described below.

Each structure is given as a SMILES string. In all, about 52,000 compounds went through this assay and about 4,300 (8.3%) were called active. For the sample, actives were picked, then their nearest neighbours and some compounds at random. A number with no mark means an inactive call. Cut-off read from the data, not from the text of the source: active = survival mostly below about 52% (no sharp cut-off); inactive = mostly above about 56%.

For this experiment, the system named is DeltatarO mutant. As to the kind of experiment: growth inhibition of S. aureus wild type versus tarO mutant, primary screen, teichoic acid synthesis inhibitors, RN4220, OD600 (AID 463173). Conditions: OD600, 18 h, hits give low values, screened at 18.75 µg/mL (by protocol).
On to `Cc1ccc2c(CC(=O)N3CCN(c4cccc(Cl)c4)CC3)coc2c1`, for which the survival was 75%.

As for `NC(=O)c1ccccc1NS(=O)(=O)c1ccccc1`, the survival is 97%.

Turning to `CC1=Nc2cc(C(=O)N3CCC(C)CC3)ccc2Sc2ccc(Cl)cc21`, the survival was 90%.

On to `COc1cccc(CNC(=O)CSc2nc3ccccc3nc2Cc2ccccc2)c1`, for which the survival was 69%.

For `CCCC(=O)C1=C(c2ccc(C)cc2)N(C(=O)CCC)n2cnnc2S1`, the survival is 130%.

In the case of `O=C(c1cc(-c2cccc(Cl)c2)on1)N1CCCCC1`, the survival is 46% (active).

`COc1ccc(Br)cc1Cn1nnc(C(=O)Nc2ccc(C)cc2C)c1N`: the survival is 48%.

For the compound `Cc1ccc(NC(=O)Cn2c(=O)cc(-c3ccccc3)c3c(C)nn(C)c32)c(Cl)c1`, the survival is 78%.

Consider `CCn1ccc2cc(S(=O)(=O)N3CCC(C(=O)NCc4ccc(OC)cc4)CC3)ccc21`, for which the survival was 20% (active).

For `CCOC(=O)Cn1c(=O)oc2cc(S(=O)(=O)N3CCN(c4ccc(F)cc4)CC3)ccc21`, the survival was 117%.

For the compound `COc1ccc(C)cc1NC(=O)C1CCN(S(=O)(=O)c2ccc3[nH]c4c(c3c2)CCCCC4)CC1`, the survival was 94%.

Consider `Cc1ccc(C(=O)CSc2nnc(CSc3nc(C)cc(C)n3)n2C)cc1`, for which the survival was 88%.

Consider `COc1ccc(OCc2nc(-c3ccc(OC)c(OC)c3)no2)cc1`, for which the survival was 61%.

On to `O=c1sc2ccccc2n1CCCOc1ccccc1`, for which the survival is 105%.

For `COc1cc(N(C(=O)Cn2nnc3ccccc32)C(C(=O)NCC2CCCO2)c2ccc(F)cc2)ccc1-n1cnnn1` (configuration not stated), the survival is 105%.

On to `COc1ccc(NC(=O)c2cc(S(=O)(=O)N3CCCCC3)cn2C)cc1Cl`, for which the survival is 78%.

For the compound `O=S(=O)(c1ccc2nsnc2c1)N1CCCCC1`, the survival was 66%.

For `CC(=O)Nc1ccc(NS(=O)(=O)c2c(C)nc3sccn3c2=O)cc1`, the survival was 61%.

With `CCOC(=O)c1ccccc1NC(=O)c1c2c(nc3ccccc13)C(=O)N(C1CCCCC1)C2`, the survival was 75%.

`Cc1oc(-c2cccc(Cl)c2)nc1CSCC(=O)NCc1ccccc1Cl`: the survival was 0% (active).

On to `CCOc1ccccc1C(=O)N1CCN(CCc2ccccn2)CC1`, for which the survival was 67% (active).

Consider `COc1ccc(NC(=O)c2ccc(NC(=O)CCS(=O)(=O)c3cccs3)cc2)cc1OC`, for which the survival was 50%.

Consider `O=C(COc1cccc(-n2cnnn2)c1)NC1CCCCC1`, for which the survival was 83%.

For `Cc1csc2nc(COC(=O)COc3ccccc3F)cc(=O)n12`, the survival is 64%.

In the case of `COc1ccc(C(=O)Nc2nc3c(s2)Cc2c(Br)ccc(OC)c2-3)cc1OC`, the survival is 36% (active).

For `COc1ccc(CCNC(=O)c2ccc(-n3c(C)cc4c3CCC(C)C4)cc2)cc1OC` (configuration not stated), the survival was 52% (active).

Take `COc1cccc(-n2c(=O)c3c(C)c(C(=O)N(C)C)sc3n(Cc3cccc(C)c3)c2=O)c1`: the survival is 37% (active).

For `COc1ccc(N(CC(=O)NCc2ccc(F)cc2)S(=O)(=O)c2c(C)noc2C)cc1`, the survival was 82%.

On to `CCOc1ccccc1N1CC(c2nc3ccccc3n2CCOc2ccccc2OC)CC1=O` (configuration not stated), for which the survival is 95%.

`Cc1ccc(NC(=O)C(Cc2c[nH]c3ccccc23)NC(=O)OC(C)(C)C)c(C)c1` (configuration not stated): the survival is 27% (active).

Take `CCc1cccc(NC(=O)CN2C(=O)COc3ccc(S(=O)(=O)Nc4ccccc4)cc32)c1`: the survival is 82%.

As to `O=C1c2ccc(-c3ccc4c(c3)C(=O)N(CCO)C4=O)cc2C(=O)N1CCO`, the survival is 87%.

With `Cc1ccc(CN2CCCn3nc(C(=O)NCc4ccc(N(C)C)cc4)cc3C2=O)cc1`, the survival was 80%.

`Cc1ccc(CCNC(=O)c2ccc(CSCc3ccccc3Cl)o2)cc1`: the survival is 87%.

For the compound `Cc1c(NC(=O)c2cc([N+](=O)[O-])ccc2N2CCOCC2)cccc1-c1nc2ccccc2o1`, the survival is 50%.

Turning to `CCCOc1ccc(CNC(=O)c2cc3oc4ccccc4c3n2C)cc1`, the survival is 73%.

`CC(=O)Nc1ccc(S(=O)(=O)N2CCC(C)CC2)cc1`: the survival is 96%.

Turning to `CC(C)COc1ccc(C(=O)Nc2onc3c2CCCC3)cc1`, the survival was 103%.

Turning to `COc1ccc(OCC(O)Cn2c(=N)n(CCN3CCCCC3)c3ccccc32)cc1` (configuration not stated), the survival was 46%.

With `Cc1ccc(NC(=O)Cn2c(=O)n(Cc3ccc(F)cc3)c(=O)c3cccnc32)cc1C`, the survival is 91%.

As for `COc1ccccc1Cn1ccn(CC(=O)Nc2c(C)cc(C)cc2C)c(=O)c1=O`, the survival was 41% (active).

On to `Cc1ccc2[nH]cc(C(c3ccccc3)c3ccc(C)s3)c2c1` (configuration not stated), for which the survival was 25% (active).

For the compound `COc1cc(NC(=O)c2cc3cc4ccc(C)cc4nc3o2)cc(OC)c1OC`, the survival is 89%.

For `CN(C(=O)C(=O)Nc1ccc2nc3n(c(=O)c2c1)CCCCC3)c1cccc(C(F)(F)F)c1`, the survival was 76%.

As for `COc1ccc(CNC(=O)C2CCN(S(=O)(=O)c3ccc(C)cc3)CC2)cc1`, the survival is 56% (active).

Take `CCn1c(=O)cc(SCC(=O)Nc2ccc(C)c(F)c2)c2ccccc21`: the survival was 89%.

With `Cc1cc(C)nc(SCC(=O)Nc2ccc(N3CCOCC3)cc2)n1`, the survival was 82%.

Turning to `COc1ccc(CCNC(=O)c2nc(SCc3ccccc3F)ncc2Cl)cc1OC`, the survival is 64%.

`CCn1cc2nc(SCc3cc(C)ccc3C)n(CCc3ccccc3)c(=O)c2n1`: the survival was 67%.

As to `CCOC(=O)c1ccc(Nc2c(-c3ccc(O)c(OC)c3)nc3nc[nH]n23)cc1`, the survival was 93%.

In the case of `Cc1ccc(CSc2ncc(Cl)c(C(=O)Nc3nnc(C)s3)n2)cc1`, the survival is 32% (active).

In the case of `COc1ccc(CNC(=O)c2cc3c(=O)[nH]c4ccc(C)cc4c3s2)c(OC)c1`, the survival was 44% (active).

In the case of `COc1ccc(-c2nnn(CC(=O)N(Cc3ccccc3)C(C)C(=O)NC3CCCC3)n2)cc1OC` (configuration not stated), the survival was 84%.

On to `COc1ccc2oc(=O)cc(CN3CCN(Cc4ccccc4)CC3)c2c1`, for which the survival is 83%.

Take `Cc1ccccc1Cc1c(C)nc2nc(SCC(=O)NCCc3ccc(Cl)cc3)nn2c1C`: the survival was 67%.

Turning to `COc1ccc(CC(=O)N2CC(=O)Nc3ccc(Br)cc3C2c2ccc(F)cc2)cc1` (configuration not stated), the survival was 30% (active).

`CCC1CN(C(=O)Nc2ccc(Br)cc2F)c2ccccc2S1` (configuration not stated): the survival is 90%.

On to `Cc1c(C(=O)N2CCOCC2)oc2c1-c1nn(CC(=O)NCc3ccccc3)cc1CC2`, for which the survival was 79%.

With `COc1ccc(C(=O)CSc2nc(C)cc(C)c2C(=O)Nc2ccccc2C)cc1`, the survival was 51%.

Consider `CN(C(=O)CCc1nc(-c2ccccc2F)no1)c1ccc(Cl)cc1`, for which the survival was 56%.

Turning to `O=C(NCCN1CCOCC1)c1cnn2c(C(F)F)cc(-c3ccccc3)nc12`, the survival was 86%.

For the compound `O=c1c2sc3ccccc3c2n(Cc2ccccc2Cl)c(=O)n1Cc1ccccc1`, the survival was 56%.

For `O=C1CCSc2ccc(S(=O)(=O)Nc3cccc(C(F)(F)F)c3)cc2N1`, the survival is -2% (active).

Regarding `O=S(=O)(c1ccc(C2CCCCC2)cc1)N1CCN(c2cc(Cl)ccc2Cl)CC1`, the survival is 72%.

For `CCN(Cc1nc(-c2ccc(OC)c(OC)c2)no1)S(=O)(=O)c1ccc(OC)cc1`, the survival is 47%.

Regarding `CC(C)(C)OC(=O)N1CCC(c2c(C(=O)NCCN3CCc4ccccc4C3)cnn2-c2ccc(F)cc2F)CC1`, the survival was 70%.

As for `CCc1ccc(-n2nc(C)c3c(C(=O)Nc4cccc(C(F)(F)F)c4)cc(C)nc32)cc1`, the survival is 20% (active).

As to `Cc1cccc(C)c1OCCSc1nc2ccccc2n1CC(=O)O`, the survival was 83%.

As for `CCCCOc1cccc(C(=O)N(Cc2ccc(Cl)cc2)C2CCS(=O)(=O)C2)c1` (configuration not stated), the survival was 54%.

Regarding `Cc1ccc(-c2nc3c4ccccc4n(Cc4cccc(Cl)c4)c(=O)n3n2)cc1`, the survival was 123%.

Regarding `COc1ccc(Cl)cc1NC(=O)C1CCN(S(=O)(=O)c2ccc(F)cc2)CC1`, the survival is 43% (active).

For `CCC(=O)C1=C(c2ccccc2)N(C(=O)CC)n2c(nnc2C2CCCCC2)S1`, the survival was 55%.

For the compound `CCOC(=O)c1cnc(-c2ccccc2)nc1Nc1ccc(C)cc1`, the survival was 90%.

Take `CC(C)OC(=O)c1cc2c(ccn2C)n1CCC#N`: the survival was 96%.

As to `Cc1ccc2c(c1)NC(=O)c1cccnc1O2`, the survival is 94%.

For `Cc1ccc(CSc2oc(-c3ccco3)nc2S(=O)(=O)c2ccc(Cl)cc2)cc1`, the survival was 63%.

On to `COc1ccc2[nH]c3c(c2c1)CCN(C(=O)c1cccc(Cl)c1)C3c1ccc(F)cc1` (configuration not stated), for which the survival was 77%.

Turning to `COc1ccccc1CNC(=O)c1ccc(-c2nc(CS(=O)(=O)c3ccc(C)cc3)c(C)o2)cc1`, the survival is 73%.

For the compound `CCC(CC)c1nnc(NC(=O)CS(=O)(=O)Cc2ccccc2)s1`, the survival was 70%.

Turning to `COc1ccc(-c2noc(CSc3nnc(C)n3-c3ccc(C)cc3)n2)cc1`, the survival is 57% (active).

For the compound `COc1cccc(-c2nnc(-c3ccccc3NC(=O)c3ccc(F)cc3F)o2)c1`, the survival was 78%.

For `Cc1cccc(NC(=O)c2c(C)cc(C)nc2SCC(=O)Nc2c(C)cc(C)cc2C)c1`, the survival was 52%.

As to `Cc1ccc(OCC(=O)Nc2ccc(S(=O)(=O)Nc3cc(C)on3)cc2)c(Br)c1`, the survival was 56%.

For the compound `CCCCN(C(=O)c1cccc(S(=O)(=O)N2CCCCC2)c1)C1CCS(=O)(=O)C1` (configuration not stated), the survival was 117%.

`COc1ccccc1C1C=C(c2ccc(Cl)cc2)Nc2nc(-c3ccc(Cl)cc3)nn21` (configuration not stated): the survival was 59%.

For the compound `CCOc1ccccc1NC(=O)CSc1ncc(S(=O)(=O)c2ccc(C)c(C)c2)c(N)n1`, the survival was 99%.

With `CCOc1ccc(-c2csc(/C(C#N)=C/c3ccc(Br)cc3)n2)cc1`, the survival was 55%.

As to `Cc1ccc(-c2nn3c(=O)cc(CN4CCN(C(=O)c5ccc(C(C)(C)C)cc5)CC4)nc3s2)cc1`, the survival is 67%.

As for `COc1cc(OC)cc(C(=O)Nc2cc(-c3nc4cc(Cl)ccc4o3)ccc2Cl)c1`, the survival was 71%.

As for `COc1cc(C)ccc1OCCSc1nc2ccc(NC(=O)c3ccc4c(c3)OCO4)cc2s1`, the survival was 64%.

For `Cc1ccc(S(=O)(=O)NCCc2nnc3ccc(SCc4ccccc4F)nn23)cc1`, the survival is 76%.

Consider `COc1ccc(NC(=O)CCNS(=O)(=O)c2cccc3nonc23)c(OC)c1`, for which the survival is 50% (active).

Take `C=CCn1c(SC(C)C)nc2sc3c(c2c1=O)CCCC3`: the survival is 71%.

As for `Cc1cc(OCC(=O)Nc2cc(-c3nc4ccccc4[nH]3)ccc2C)ccc1Cl`, the survival was 96%.

Consider `CCCCC(=O)N(c1ccc2oc(C)c(C(C)=O)c2c1)S(=O)(=O)c1ccc(F)cc1C`, for which the survival was 62%.

Turning to `Cc1ccsc1CN1CCc2nc(Nc3ccccc3)ncc2C1`, the survival is 61%.

As to `Cc1ccc(Cn2c(C(=O)O)c(CNCc3cccs3)c3ccc(C)cc32)cc1`, the survival was 48% (active).
